Results filed as inconclusive are left out. Entries that show only a call come without a potency. Activity calls are given as the source filed them. Unless noted, the call rests on the fitted dose curve; in most records, active means well fitted cell-killing curve with a large enough effect in the repeat runs; inconclusive means weak or mixed curves, or effect the other way; inactive means flat fitted curve, though single readings scatter.
Molecular target: Estrogen receptor beta (Homo sapiens) (UniProt Q92731)
Sequence (Q92731 whole entry, looked up): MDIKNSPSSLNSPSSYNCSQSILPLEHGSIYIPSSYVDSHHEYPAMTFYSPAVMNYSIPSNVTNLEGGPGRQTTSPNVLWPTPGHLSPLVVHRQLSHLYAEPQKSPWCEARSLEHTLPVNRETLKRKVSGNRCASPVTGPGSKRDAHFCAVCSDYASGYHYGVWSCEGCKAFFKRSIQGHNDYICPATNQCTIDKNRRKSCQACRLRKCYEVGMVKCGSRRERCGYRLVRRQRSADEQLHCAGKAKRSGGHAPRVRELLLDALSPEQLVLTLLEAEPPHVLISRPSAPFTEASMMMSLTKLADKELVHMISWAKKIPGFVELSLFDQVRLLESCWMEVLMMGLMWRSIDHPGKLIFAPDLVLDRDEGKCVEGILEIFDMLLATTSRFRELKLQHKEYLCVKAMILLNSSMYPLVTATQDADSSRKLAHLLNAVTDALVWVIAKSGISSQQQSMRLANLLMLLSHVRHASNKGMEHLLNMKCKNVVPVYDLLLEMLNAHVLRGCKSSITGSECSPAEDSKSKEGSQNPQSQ
Experiment: qHTS assay to identify small molecule agonists of the estrogen receptor beta (ER-beta) signaling pathway (AID 1259377; active means well fitted activation curve with a large enough effect in the signal ratio in the repeat runs, not every such curve was filed as active; the % refers to the signal ratio)
Conditions: ER-beta-UAS-bla HEK293T, beta-lactamase FRET ratio, 16 h; series mostly up to 92.4 µM
In short: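 Ratiometric beta-lactamase FRET read-out came after 2 h substrate loading at room temperature. It followed 16 h compound treatment at 37C of GripTite HEK293T cells carrying a UAS-bla reporter, plated in 2% charcoal-stripped FBS medium.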

Q: For `CC1=C(CC(=O)O)c2cc(F)ccc2/C1=C\c1ccc(S(C)(=O)=O)cc1`, which outcome is on record?
A: inactive

Q: Which outcome does the source give for `Cc1ccc([N+](=O)[O-])c(N)c1` here?
A: inactive

Q: Which outcome does the source give for `CC1(C)O[C@@H]2C[C@H]3[C@@H]4CCC5=CC(=O)CC[C@]5(C)[C@@]4(F)[C@@H](O)C[C@]3(C)[C@]2(C(=O)CCl)O1` here?
A: inactive

Q: Which outcome does the source give for `CCCCCCCCc1ccc(S(=O)(=O)O)cc1` here?
A: inactive

Q: With `Cc1c(-c2ccccc2)oc2c(C(=O)OCCN3CCCCC3)cccc2c1=O` as the compound, how does the outcome read?
A: inactive

Q: Which outcome does the source give for `CCc1cc2cc(OC)c(OC)cc2c(Cc2ccccc2)n1` here?
A: inactive

Q: For `CCN1CC(CCN2CCOCC2)C(c2ccccc2)(c2ccccc2)C1=O` (stereo not given), which outcome is on record?
A: inactive

Q: With `Cc1nc(N)nc(N)c1-c1ccc(Cl)c(Cl)c1` as the compound, how does the outcome read?
A: inactive

Q: Which outcome does the source give for `CC(C)Nc1nc(N)nc(Cl)n1` here?
A: inactive

Q: For `CCCCOc1cc(C(=O)NCCN(CC)CC)c2ccccc2n1`, which outcome is on record?
A: inactive

Q: Which activation does the source give for `O=C(O)c1ccccc1Nc1cc(Cl)ccc1C(=O)O` here?
A: 0.616% [at 19 µM] (inactive)

Q: For `Oc1ccccc1F`, which outcome is on record?
A: inactive

Q: Which outcome does the source give for `CC(C)NC[C@@H](O)COc1cccc2ccccc12` here?
A: inactive

Q: For `Cc1ccc([N+](=O)[O-])cc1Cl`, which outcome is on record?
A: inactive

Q: Which outcome does the source give for `CN(CC1(C)CCCO1)S(=O)(=O)c1ccc(Cl)c(S(N)(=O)=O)c1` (stereo not given) here?
A: inactive

Q: For `CC[C@H]1CC[C@H](NCc2cc3c(cc2OC)[C@H]2C[C@H]2C(=O)N3C)[C@H](c2ccccc2)N1`, which outcome is on record?
A: inactive

Q: Which outcome does the source give for `CC(C)O` here?
A: inactive

Molecular target: Estrogen receptor beta (Homo sapiens) (UniProt Q92731)
Experiment: qHTS assay to identify small molecule antagonists of the estrogen receptor beta (ER-beta) signaling pathway (AID 1259378; active means well fitted inhibition curve with a large enough effect in the signal ratio in the repeat runs, not every such curve was filed as active; the % refers to the signal ratio)
Conditions: ER-beta-UAS-bla HEK293T, beta-lactamase FRET ratio, 16 h; series mostly up to 92.4 µM
In short: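 ER-beta-UAS-bla HEK293T (GripTite) cells in 2% charcoal-stripped FBS medium were preincubated 6 hr at 37C, dosed with compound, then stimulated with 1 nM E2 (final) for 16 hr; beta-lactamase reporter read by B/G FRET fluorescence after 2 hr substrate loading.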

Q: With `Cc1ccc([N+](=O)[O-])c(N)c1` as the compound, how does the Potency read?
A: inactive

Q: With `CCN1CC(CCN2CCOCC2)C(c2ccccc2)(c2ccccc2)C1=O` (stereo not given) as the compound, how does the Potency read?
A: inactive

Q: With `Oc1ccccc1F` as the compound, how does the Potency read?
A: inactive

Q: With `Cc1ccc([N+](=O)[O-])cc1Cl` as the compound, how does the Potency read?
A: inactive

Q: With `CC[C@H]1CC[C@H](NCc2cc3c(cc2OC)[C@H]2C[C@H]2C(=O)N3C)[C@H](c2ccccc2)N1` as the compound, how does the Potency read?
A: inactive

Q: With `CN1[C@@H]2CC[C@H]1CC(OC(=O)c1c[nH]c3ccccc13)C2` (stereo not given in full) as the compound, how does the Potency read?
A: inactive

Q: With `ClC(Cl)Cl` as the compound, how does the Potency read?
A: inactive

Q: With `CC(C)O` as the compound, how does the Potency read?
A: inactive

Tested on: not listed separately
Experiment: qHTS assay to identify small molecule agonists of the androgen receptor (AR) signaling pathway in the presence of an antagonist - cell viability counter screen (AID 1259379);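 further: MDA-kb2 human breast cancer cells carrying an MMTV luciferase reporter; nearly all actives have a fitted effect of over 25% in size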
Conditions: MDA-kb2 viability, CellTiter-Fluor, 16 h; series mostly up to 92.4 µM
In short: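 Fluorescence from CellTiter-Fluor, added after 15 hr and read 1 hr later, gave cell viability. Cells were MDA-kb2 exposed to compounds (15 concentrations) in the presence of 3.0uM nilutamide at 37C, 0% CO2.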

Q: With `CC1=C(CC(=O)O)c2cc(F)ccc2/C1=C\c1ccc(S(C)(=O)=O)cc1` as the compound, how does the Potency read?
A: inactive

Q: Which Potency does the source give for `CC1(C)O[C@@H]2C[C@H]3[C@@H]4CCC5=CC(=O)CC[C@]5(C)[C@@]4(F)[C@@H](O)C[C@]3(C)[C@]2(C(=O)CCl)O1` here?
A: inactive

Q: Which Potency does the source give for `CCCCCCCCc1ccc(S(=O)(=O)O)cc1` here?
A: inactive

Q: For `Cc1c(-c2ccccc2)oc2c(C(=O)OCCN3CCCCC3)cccc2c1=O`, which Potency is on record?
A: inactive

Q: With `CCc1cc2cc(OC)c(OC)cc2c(Cc2ccccc2)n1` as the compound, how does the Potency read?
A: inactive

Q: Which Potency does the source give for `CCN(CC)CCOc1ccc(Cc2ccccc2)cc1` here?
A: inactive

Q: With `CCc1cc(Cl)c(OC)c(C(=O)NC[C@@H]2CCCN2CC)c1O` as the compound, how does the Potency read?
A: inactive

Q: Which Potency does the source give for `CC(C)Nc1nc(N)nc(Cl)n1` here?
A: inactive

Q: Which Potency does the source give for `CC(=O)Nc1ccc(C)c(Cl)c1` here?
A: inactive

Q: With `O=C(O)c1ccccc1Nc1cc(Cl)ccc1C(=O)O` as the compound, how does the activity change, negative = cytotoxicity read?
A: -0.898% [at 19 µM] (inactive)

Q: Which Potency does the source give for `CC(C)OC(C)C` here?
A: inactive

Q: For `CC(C)NC[C@@H](O)COc1cccc2ccccc12`, which Potency is on record?
A: inactive

Q: Which Potency does the source give for `Nc1ccc(Oc2ccc(N)c(N)c2)cc1` here?
A: inactive

Q: Which Potency does the source give for `OCC(CBr)(CBr)CBr` here?
A: inactive

Q: For `CN(CC1(C)CCCO1)S(=O)(=O)c1ccc(Cl)c(S(N)(=O)=O)c1` (stereo not given), which Potency is on record?
A: inactive

Q: Which Potency does the source give for `CC(C)(CO)[C@@H](O)C(=O)NCCC(=O)O` here?
A: inactive

Q: For `C=CC1CO1` (stereo not given), which Potency is on record?
A: inactive

Q: For `C[C@]12C(=O)OC(=O)[C@H]1[C@H]1C=C[C@@H]2C1`, which Potency is on record?
A: inactive

Q: Which Potency does the source give for `CCC(=O)Nc1ccc(O)cc1` here?
A: inactive

Q: For `ClC(Cl)Cl`, which Potency is on record?
A: inactive

Q: With `CN(C)CC[C@@H](c1ccc(Cl)cc1)c1ccccn1` as the compound, how does the Potency read?
A: inactive

Q: Which Potency does the source give for `CCCCCCOc1ccc(N)cc1` here?
A: inactive

Tested on: not listed separately
Experiment: qHTS assay to identify small molecule agonists of the estrogen receptor beta (ER-beta) signaling pathway - cell viability counter screen (AID 1259380); further: nearly all actives have a fitted effect of over 30% in size; further: potency means the concentration at half of the fitted maximal effect
Conditions: ER-beta-bla HEK293T viability, CellTiter-Glo luminescence, 16 h; series mostly up to 92.4 µM
In short: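 Same-well viability counter screen. Cells: ER-beta-UAS-bla HEK293T, plated 6 hr before compound, in 2% charcoal-stripped FBS. Compound exposure 16 hr, 37C; viability by CellTiter-Glo luminescence after 30 min at room temperature.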

Q: Which Potency does the source give for `Cc1ccc([N+](=O)[O-])c(N)c1` here?
A: inactive

Q: For `CS(=O)(=O)c1ccc([C@@H](O)[C@@H](CF)NC(=O)C(Cl)Cl)cc1`, which Potency is on record?
A: inactive

Q: With `Cc1c(-c2ccccc2)oc2c(C(=O)OCCN3CCCCC3)cccc2c1=O` as the compound, how does the Potency read?
A: inactive

Q: With `CCc1cc2cc(OC)c(OC)cc2c(Cc2ccccc2)n1` as the compound, how does the Potency read?
A: inactive

Q: Which Potency does the source give for `CCN1CC(CCN2CCOCC2)C(c2ccccc2)(c2ccccc2)C1=O` (stereo not given) here?
A: inactive

Q: With `Cc1nc(N)nc(N)c1-c1ccc(Cl)c(Cl)c1` as the compound, how does the Potency read?
A: 2.66 µM (active)

Q: For `CC(C)Nc1nc(N)nc(Cl)n1`, which Potency is on record?
A: inactive

Q: With `CC(=O)Nc1ccc(C)c(Cl)c1` as the compound, how does the Potency read?
A: inactive

Q: Which activity change, negative = cytotoxicity does the source give for `O=C(O)c1ccccc1Nc1cc(Cl)ccc1C(=O)O` here?
A: -3.75% [at 19 µM] (inactive)

Q: For `O=Cc1ccc(O)c(O)c1O`, which Potency is on record?
A: inactive

Q: Which Potency does the source give for `CC(C)OC(C)C` here?
A: inactive

Q: For `OCC(CBr)(CBr)CBr`, which Potency is on record?
A: inactive

Q: Which Potency does the source give for `CN(CC1(C)CCCO1)S(=O)(=O)c1ccc(Cl)c(S(N)(=O)=O)c1` (stereo not given) here?
A: inactive

Q: With `CC(C)(CO)[C@@H](O)C(=O)NCCC(=O)O` as the compound, how does the Potency read?
A: inactive

Q: With `NC1=NCC2c3ccccc3Cc3ccccc3N12` (stereo not given) as the compound, how does the Potency read?
A: inactive

Q: For `CCC(=O)O[C@]1(C(=O)SCF)[C@H](C)C[C@H]2[C@@H]3C[C@H](F)C4=CC(=O)C=C[C@]4(C)[C@@]3(F)[C@@H](O)C[C@@]21C`, which Potency is on record?
A: inactive

Q: With `C[C@]12C(=O)OC(=O)[C@H]1[C@H]1C=C[C@@H]2C1` as the compound, how does the Potency read?
A: inactive

Q: Which Potency does the source give for `CN1[C@@H]2CC[C@H]1CC(OC(=O)c1c[nH]c3ccccc13)C2` (stereo not given in full) here?
A: inactive

Q: With `ClC(Cl)Cl` as the compound, how does the Potency read?
A: inactive

Q: Which Potency does the source give for `CC(C)O` here?
A: inactive

Q: Which Potency does the source give for `COC(=O)C(C)O` (stereo not given) here?
A: inactive

Q: With `CN(C)CC[C@@H](c1ccc(Cl)cc1)c1ccccn1` as the compound, how does the Potency read?
A: inactive

Q: For `CCCCCCOc1ccc(N)cc1`, which Potency is on record?
A: 17.2 µM (active)
